The source of these data is PubChem BioAssay AID623870 (Broad Institute, 2012).

Out of some 390,000 compounds screened, about 2,600 (0.67%) were called active. Only a selection was taken, and actives are over-represented in it overall. Unmarked numbers belong to inactive results.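 How the source made its calls: active means mean inhibition of replicates at least 50% and at least half of replicates each reaching 50%; inconclusive means half or more replicates reach 50% but mean below 50%; inactive means the rest.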

The assay deals with Transforming acidic coiled-coil-containing protein 3 (Homo sapiens) (UniProt Q9Y6A5). The experiment in a line: inhibitors of ARNT PAS-B binding to TACC3 – biochemical, AlphaScreen, single concentration, primary screen (AID 623870).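 Further: 0% = complete ARNT plus TACC3 wells and 100% = ARNT alone without TACC3.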 Conditions: AlphaScreen His-ARNT PAS-B/GST-TACC3 binding, luminescence; at 9.99 µM; active compounds read high.
Turning to `O=C(N/N=C/c1c(O)n(C2CC2)c(=S)[nH]c1=O)c1ccccc1Cl`, the inhibition was 68.5% (active).

Take `CCc1nnc(NS(=O)(=O)c2ccc(N=Cc3c(O)n(-c4ccccc4)c(=O)[nH]c3=O)cc2)s1`: the inhibition was -4.6%.

In the case of `O=C(Cc1ccccc1)N1CCCCN2[C@H](C1)[C@H](c1ccc(C#CC3(O)CCCC3)cc1)[C@@H]2CO`, the inhibition is -2.57%.

As for `CCOC(=O)[C@@H]1[C@@H]2NC(=O)N[C@@]1(C)Oc1ccccc12`, the inhibition is 1.64%.

Consider `COc1cccc(-c2ccc3n(c2=O)C[C@@H]2[C@@H](CO)[C@H](C(=O)O)[C@H]3N2C(=O)c2cnccn2)c1`, for which the inhibition is -0.13%.

With `C/C=C/c1ccc([C@H]2[C@H](CO)N3CCCCN(C(=O)Cc4ccncc4)C[C@@H]23)cc1`, the inhibition is 1.93%.

In the case of `O=C1N=c2ccccc2=C/C1=C\c1c(O)[nH]c(=S)[nH]c1=O`, the inhibition is 37% (active).

On to `O=C(Cc1ccccn1)N1CCCCN2[C@H](C1)[C@H](c1ccc(-c3ccccc3F)cc1)[C@@H]2CO`, for which the inhibition is 10.9%.

As to `C[C@@H]1CN([C@H](C)CO)C(=O)CCCn2cc(nn2)CO[C@@H]1CN(C)C(=O)Oc1cccc2ccccc12`, the inhibition is -8.62%.

Regarding `COC(=O)[C@H]1[C@H](CO)[C@H]2Cn3c(ccc(-c4cccc(F)c4)c3=O)[C@@H]1N2Cc1ccccc1`, the inhibition is -0.694%.

Consider `CCC(C)n1c(O)c(/C=N/Nc2nc3c(c(=O)n(C)c(=O)n3C)n2C)c(=O)[nH]c1=S` (stereo not given), for which the inhibition was 65.4% (active).

With `O=C(N/N=C/c1c(O)n(Cc2ccccc2)c(=O)[nH]c1=O)c1ccccc1`, the inhibition is 70.1% (active).

In the case of `COc1ccc(C#Cc2ccc([C@H]3[C@H](CO)N4CCCCN(C(=O)Cc5ccccc5)C[C@@H]34)cc2)cc1`, the inhibition is -4.42%.

With `O=C(N/N=C/c1c(O)n(C2CC2)c(=S)[nH]c1=O)c1ccccc1`, the inhibition was 62.7% (active).

Turning to `O=C(O)[C@@H]1[C@@H](CO)[C@@H]2Cn3c(ccc(-c4ccccc4F)c3=O)[C@H]1N2C(=O)c1cccnc1`, the inhibition is 8.55%.

Regarding `O=c1[nH]c(=O)n(-c2ccc(F)cc2)c(O)c1C=NCCN1CCCCC1`, the inhibition was -1.3%.

Consider `OC[C@@H]1[C@H]2c3ccccc3NC[C@H]2N1Cc1cccnc1`, for which the inhibition is 5.28%.

As to `O=c1[nH]c(=S)n(C2CC2)c(O)c1/C=N/N1CCOCC1`, the inhibition was -0.873%.

As for `Cc1ccc2c(c1)=C/C(=C\c1c(O)[nH]c(=O)[nH]c1=O)C(=O)N=2`, the inhibition is 13.7%.

As to `O=C(Cc1ccncc1)N1CCCCN2[C@@H](CO)[C@H](c3ccc(C#CC4(O)CCCC4)cc3)[C@@H]2C1`, the inhibition was -1.41%.

As for `COC(=O)[C@@H]1[C@@H](CO)[C@@H]2Cn3c(ccc(C4=CCCCC4)c3=O)[C@H]1N2CC1CC1`, the inhibition was -4.97%.

In the case of `COc1ccc(-c2ccc([C@H]3[C@H](CO)N4CCCCN(C(=O)Cc5ccncc5)C[C@@H]34)cc2)cc1`, the inhibition was -8.67%.

With `O=C(Cc1ccccc1)N1CCCCN2[C@H](CO)[C@H](c3ccc(C#Cc4ccccc4)cc3)[C@H]2C1`, the inhibition is 3.71%.

For `CC/C(=N\NC(=O)c1ccccc1O)c1c(O)n(Cc2ccccc2)c(=O)[nH]c1=O`, the inhibition is 6.78%.

On to `COc1ccccc1N=Nc1c(O)[nH]c(=S)[nH]c1=O`, for which the inhibition was -1.81%.

For the molecule `CC(C)c1ccc(-n2c(O)c(/C=N/N3CCOCC3)c(=O)[nH]c2=S)cc1`, the inhibition was 6.63%.

With `O=c1[nH]c(=O)n(CCc2ccccc2)c(O)c1/C=N/N1CCOCC1`, the inhibition is 0.078%.

`Cc1cccc(-n2c(O)c(/C=N/N3CCOCC3)c(=O)[nH]c2=S)c1`: the inhibition was -0.608%.

With `CCCCC(=O)N/N=C/c1c(O)n(-c2ccccc2)c(=O)[nH]c1=O`, the inhibition was 65.6% (active).

`COc1ccccc1-n1c(O)c(C=NC2CC2)c(=O)[nH]c1=O`: the inhibition was 4.19%.

Usually inhibition stands for the drop in the measured response relative to a control, in per cent.
